Records with an inconclusive call do not appear. A call without a number means that no potency is given here. Active and inactive are the calls of the source. Calls come from the whole dose curve; as a rule, active = well fitted cell-killing curve with a large enough effect; inconclusive = small, poorly fitted or top-dose-only effect, or effect the other way; inactive = flat fitted curve, though single readings scatter.
Each compound was assayed on SKOV3 (assay: Primary qHTS to identify gynecologic anti-cancer compounds using libraries of approved drugs and bioactive compounds (AID 1345084; note: nearly all actives have a fitted effect of over 55% in size)). Settings: Gynecologic cancer cell panel viability, ATPlite luminescence, 48 h; series mostly up to 57.5 µM.
Method in brief: (§1)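 Cells, 1,000 per well, were allowed to settle for 16 h at 37 C before compound addition. Five concentrations were tested for 48 h, and viability was read by ATPlite luminescence after 15 min at room temperature.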
Potency is the fitted concentration of half-maximal effect.

Compound	Potency
OC1(c2ccc(Cl)c(C(F)(F)F)c2)CCN(CCCC(c2ccc(F)cc2)c2ccc(F)cc2)CC1	25.1 µM (active)
Nc1ccc2c(c1)CN1C(=O)c3ccccc3C1=N2	7.94 µM (active)
C[C@@H](C1=C(CCN(C)C)Cc2ccccc21)c1ccccn1	inactive
Cc1ccc(Cl)c(OCC(O)CNC(C)(C)C)c1 (stereo unspecified)	inactive
CC(C(O)c1ccccc1)N(C)CCOC(c1ccccc1)c1ccccc1 (stereo unspecified)	20 µM (active)
CCCCCCOC(=O)NC(=N)c1ccc(NCc2nc3cc(C(=O)N(CCC(=O)OCC)c4ccccn4)ccc3n2C)cc1	inactive
CC(C)(C)c1ccc(O)c(O)c1	31.6 µM (active)
CC[C@@H]([C@H](C)O)n1ncn(-c2ccc(N3CCN(c4ccc(OC[C@@H]5CO[C@@](Cn6cncn6)(c6ccc(F)cc6F)C5)cc4)CC3)cc2)c1=O	15.8 µM (active)
O=C(Oc1ccccc1)c1cccc(C(=O)Oc2ccccc2)c1	inactive
CC(C)=CCNc1ncnc2c1ncn2[C@@H]1O[C@H](CO)[C@@H](O)[C@H]1O	11.2 µM (active)
C[C@H](N)C(=O)N[C@@H](C)C(=O)NC1[C@H]2CN(c3nc4c(cc3F)c(=O)c(C(=O)O)cn4-c3ccc(F)cc3F)C[C@@H]12 (stereo partly specified)	inactive
CCCCCCCCCCCCCCCCCCNC(=O)OC1CCN(C(=O)OC[C@H](COC(=O)N(Cc2cccc[n+]2CC)C(=O)c2ccccc2OC)OC)CC1	20 µM (active)

The compounds below were run on Tov-21-G in the same assay as above. Settings: Gynecologic cancer cell panel viability, ATPlite luminescence, 48 h; series mostly up to 57.5 µM.
Method in brief: as §1

Compound	Potency
CCOC(=O)N1CCC(n2c(=O)[nH]c3cc(Cl)ccc32)CC1	inactive
OC1(c2ccc(Cl)c(C(F)(F)F)c2)CCN(CCCC(c2ccc(F)cc2)c2ccc(F)cc2)CC1	inactive
Nc1ccc2c(c1)CN1C(=O)c3ccccc3C1=N2	10 µM (active)
C[C@@H](C1=C(CCN(C)C)Cc2ccccc21)c1ccccn1	inactive
CC(C(O)c1ccccc1)N(C)CCOC(c1ccccc1)c1ccccc1 (stereo unspecified)	inactive
O=C(Nc1ccc(Cl)cc1)Nc1ccc(Cl)c(Cl)c1	inactive
CN1CCCN(C(c2ccccc2)c2ccc(Cl)cc2)CC1 (stereo unspecified)	inactive
CCCCCCOC(=O)NC(=N)c1ccc(NCc2nc3cc(C(=O)N(CCC(=O)OCC)c4ccccn4)ccc3n2C)cc1	inactive
CCCCCCCCCCCCCC[N+](C)(C)C	5.62 µM (active)
Cc1cc(OCCOCC[N+](C)(C)Cc2ccccc2)ccc1C(C)(C)CC(C)(C)C	inactive
CCCC(=O)O[C@]1(C(=O)CCl)[C@@H](C)C[C@H]2[C@@H]3CCC4=CC(=O)C=C[C@]4(C)[C@@]3(F)C(=O)C[C@@]21C	inactive
CN1CCC(Nc2ncc3ncnc(Nc4ccc(F)c(Cl)c4)c3n2)CC1	inactive
O=C(Oc1ccccc1)c1cccc(C(=O)Oc2ccccc2)c1	inactive
O=C1NC2CCCCN2C12CCN(CCCN1c3ccccc3CCc3ccc(Cl)cc31)CC2 (stereo unspecified)	inactive
O=C1NC(c2cccc([N+](=O)[O-])c2)=CCN1c1ccccc1O	inactive
C=CCNc1nc(NCC=C)nc(N2CCN(C(c3ccc(F)cc3)c3ccc(F)cc3)CC2)n1	inactive
CC(=O)Oc1ccc(C2(c3ccc(OC(C)=O)cc3)Oc3ccccc3NC2=O)cc1	22.4 µM (active)
CC(C)=CCNc1ncnc2c1ncn2[C@@H]1O[C@H](CO)[C@@H](O)[C@H]1O	10 µM (active)
CC(CC1c2ccccc2CCc2ccccc21)CN(C)C (stereo unspecified)	inactive
C[C@H](N)C(=O)N[C@@H](C)C(=O)NC1[C@H]2CN(c3nc4c(cc3F)c(=O)c(C(=O)O)cn4-c3ccc(F)cc3F)C[C@@H]12 (stereo partly specified)	inactive
CC(C)OC(=O)c1cc2c(OCC(O)CNC(C)(C)C)cccc2[nH]1 (stereo unspecified)	inactive
CCCCCCCCCCCCCCCCCCNC(=O)OC1CCN(C(=O)OC[C@H](COC(=O)N(Cc2cccc[n+]2CC)C(=O)c2ccccc2OC)OC)CC1	25.1 µM (active)
COc1c(C)c2c(c(O)c1C/C=C(\C)CCC(=O)OCCN1CCOCC1)C(=O)OC2	2 µM (active)
CCCCCC(=O)O[C@]1(C(C)=O)CC[C@H]2[C@@H]3CCC4=CC(=O)CC[C@]4(C)[C@H]3CC[C@@]21C	inactive
